Reference: PubChem BioAssay AID1345085 (National Center for Advancing Translational Sciences (NCATS), 2018)
Records with an inconclusive call do not appear. Active and inactive are the calls of the source. The call rests on the fitted dose curve; in most records, active means well fitted cell-killing curve with a large enough effect; inconclusive means small, poorly fitted or top-dose-only effect, or effect the other way; inactive means no such curve, though single readings can be large or run the other way.

tested on: PA-1; assay: Confirmatory qHTS for gynecologic anti-cancer compounds from libraries of approved drugs and bioactive compounds; conditions: gynecologic cancer cell panel viability, ATPlite luminescence, 48 h; series mostly up to 57.6 µM; activity change, negative = viability loss: at the top concentration; further: nearly all actives have a fitted effect of over 55% in size
Summary of the method: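 Cells (1,000/well) plated 16 h, then exposed 48 h at 37 °C to 11 concentrations (1:3) from 57.5 uM to 0.977 nM. Viability by ATPlite luminescence after 15 min; IC50 derived, with HEK 293T used for selectivity index.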
On the % scale 0 is the no-effect control and ±100 the full control effect; potency means the concentration at half of the fitted maximal effect.

Structure (SMILES) | activity change, negative = viability loss | Potency
OCc1ccc(-c2ccc(-c3ccc(CO)s3)o2)s1 | -21.5% [at 19.5 µM] (inactive) | 
CC(Oc1ccc2[nH]nc(/C=C/c3cnn(CCO)c3)c2c1)c1c(Cl)cncc1Cl (stereo not drawn) |  | 1.93 µM (active)
CN1CCN(Cc2ccc(NC(=O)Nc3ccc(Oc4cc(NC(=O)C5CC5)ncn4)cc3)cc2C(F)(F)F)CC1 |  | 0.193 µM (active)
